From PubChem BioAssay AID504911 (Southern Research Specialized Biocontainment Screening …, 2011)
Measured potencies and affinities stand elsewhere. A number with no mark means an inactive call. The rule behind the calls is not given here.

Assay: THP-1 cell cytotoxicity, cytotoxicity control, set 4 (AID 504911)
Conditions: THP-1 cytotoxicity; series mostly up to 100 µM; viability: at the top concentration

SMILES | viability
CN[C@@H]1[C@H](O[C@H]2[C@H](O[C@H]3[C@H](O)[C@@H](O)[C@H](N=C(N)N)[C@@H](O)[C@@H]3N=C(N)N)O[C@@H](C)[C@]2(O)C=O)O[C@@H](CO)[C@H](O)[C@H]1O | 115%
Cc1cnc(SCC(=O)NC2CCCCC2)[nH]c1=O | 111%
NNC(=O)c1ccncc1 | 118%
COC(=O)c1ccc(CNc2c(N3CCCC3)c(=O)c2=O)cc1 | 92.3%
Cc1nc(SCC(=O)NCCC(C)C)[nH]c(=O)c1C | 97%
CCC(Sc1nc2c(c(=O)[nH]1)CCC2)C(=O)Nc1cccc(OC)c1 (configuration not stated) | 90.2%
CN(C)C(=O)CSc1nc2ccccc2c(=O)[nH]1 | 103%
Cc1ccc(NC(=O)CSc2nc3ccccc3c(=O)[nH]2)cc1Cl | 92.1%
O=c1[nH]c(=S)[nH]c2ccccc12 | 92.2%
COc1ccc(NC(=O)CSc2nc3ccccc3c(=O)[nH]2)cc1 | 111%
Cc1ccc(NC(=O)COC(=O)CCc2c[nH]c3ccccc23)cc1[N+](=O)[O-] | 113%
CN1CCC(NC(=O)CSc2nc3ccccc3c(=O)[nH]2)CC1 | 117%
Cc1cc(=O)[nH]c(SCC(=O)NC2CCCCC2)n1 | 106%
NC[C@H]1O[C@H](O[C@H]2[C@H](O)[C@@H](O[C@H]3O[C@H](CO)[C@@H](O)[C@H](N)[C@H]3O)[C@H](N)C[C@@H]2N)[C@H](O)[C@@H](O)[C@@H]1O | 108%
CCOC1OC(=O)C(Cl)=C1Nc1ccccc1C (configuration not stated) | 91.9%
Cc1nc(SCC(=O)NC2CCCCC2)[nH]c(=O)c1C | 98.9%

SMILES | viability
Nc1cc(=O)[nH]c(SCC(=O)NC2CCCCC2)n1 | 93.1%
O=C(CSc1nc2ccccc2c(=O)[nH]1)NC1CCCCC1 | 113%
Cc1[nH]c(=S)[nH]c(=O)c1C | 113%
CCOC(=O)CSc1nc(C)c(C)c(=O)[nH]1 | 92.5%
CCC(Sc1nc2ccccc2c(=O)[nH]1)C(=O)Nc1cccc(OC)c1 (configuration not stated) | 91.9%
NC(=O)CSc1nc2ccccc2c(=O)[nH]1 | 84.8%
Cc1c[nH]c(=S)[nH]c1=O | 81.8%
Cn1c(SCC(=O)NC2CCCCC2)nc2ccccc2c1=O | 94.2%
CCC(Sc1nc2ccccc2c(=O)[nH]1)C(=O)NC1CCCCC1 (configuration not stated) | 102%
CC(C)CCNC(=O)CSc1nc2c(c(=O)[nH]1)CCC2 | 82.7%
Cc1nc(SCC(N)=O)[nH]c(=O)c1C | 110%
Cc1cc(=O)[nH]c(=S)[nH]1 | 91.6%
COc1c(N2CCNC(C)C2)c(F)cc2c(=O)c(C(=O)O)cn(C3CC3)c12 (configuration not stated) | 107%
CC[C@@H](CO)NCCN[C@@H](CC)CO | 110%
Cc1nc(SCC(=O)NC2CCCC2)[nH]c(=O)c1C | 110%
CC1CCN(C(=O)CSc2nc3ccccc3c(=O)[nH]2)CC1 | 99.6%
